This is a sample that favours compounds with a hit; in the whole collection about 7.9% have one here.
SW480 rerep – inducers of DNA re-replication in SW480 colon cancer cells; SW480 DNA re-replication, Hoechst DNA content imaging, 48 h; 340,000 compounds, 1.8% hits; Potency, µM (doses to about 46.1 µM), actives largely listed as activators; further: nearly all actives have a fitted effect of over 55% in size
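Treated cells incubate 48 hr (37 C, 5% CO2), are stained 40 min with Hoechst, and nuclear fluorescence is enumerated; a rise in nuclei with high DNA signal marks re-replication.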
MCF10A rereplic – DNA re-replication induction in MCF 10a cells; MCF 10A DNA re-replication, Hoechst nuclear intensity, 48 h; Potency, µM (titrated, usually from 46.1 µM), usual class: activators; 350,000 compounds, 2.9% hits; AID 624296; further: nearly all actives have a fitted effect of over 50% in size
KB-3-1 tox – kills parental KB-3-1 adenocarcinoma cells | KB-3-1 viability, CellTiter-Glo ATP luminescence, 72 h | Potency, µM (doses to about 46.1 µM), most hits filed as cytotoxic | 400,000 compounds, 1.4% hits; further: nearly all actives have a fitted effect of over 60% in size
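KB-3-1 cells, DMEM (no phenol red) + 10% FBS; compound by pin transfer, 72 h, 37 °C. Readout: CellTiter-Glo luminescence after 10 min. Data normalized, curve-fitted.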
KB-V1 cytotox – KB-V1 MDR subline cytotoxicity | AID 1347076 | Potency, µM (top dose mostly 46.1 µM), actives largely listed as cytotoxic | KB-V1 MDR cells viability, CellTiter-Glo, 72 h | 400,000 compounds, 3.4% hits; further: nearly all actives have a fitted effect of over 60% in size
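KB-V1 cells (P-gp-expressing MDR subline of KB-3-1) in phenol-red-free DMEM with 10% FBS were exposed to library compounds over a concentration series for 72 h at 37 degrees C. Viability read by CellTiter-Glo luminescence; concentration-effect curves fitted after normalization.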
HT1080 IDH1KD tx – kills HT-1080 cells with IDH1 knockdown | HT-1080 IDH1 knockdown viability, ATP luminescence, 48 h | Potency, µM (highest dose often 46.1 µM), most hits filed as cytotoxic | 360,000 compounds, 2% hits | AID 686971
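After a 2 h attachment period, IDH1KD HT-1080 cells took pin-transferred compound for 48 h at 37 °C; ATP-based luminescence after 10 min room-temperature reagent incubation reported viability.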
HT1080NT lethal – kills 2HG-producing HT-1080-NT fibrosarcoma cells. HT-1080-NT fibrosarcoma viability, CellTiter-Glo ATP luminescence, 48 h. Potency, µM (top dose mostly 46.1 µM), usual class: cytotoxic. 360,000 compounds, 1.6% hits;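 further: NT is the 2HG producing partner of a matched IDH1 knockdown line; nearly all actives have a fitted effect of over 55% in size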
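750 cells/well, RPMI + 5% FBS; 2 h settle, compound pin-transfer, 48 h at 37 degrees C. CellTiter-Glo 10 min RT, luminescence. Normalized to DMSO and media-only wells.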
A number is an active result; n = inactive; u = inconclusive; x = no result given; [ ] = remark or other dose. The call rests on the fitted dose curve; in most records, active means well fitted curve in the direction sought with a large enough effect; inconclusive means small, poorly fitted or top-dose-only effect, or another doubt; inactive means no such curve, though single readings can be large; an effect the other way counts as inactive or inconclusive.

SMILES	SW480 rerep	MCF10A rereplic	KB-3-1 tox	KB-V1 cytotox	HT1080 IDH1KD tx	HT1080NT lethal
Cc1ccccc1-c1nc2scc(CCNS(=O)(=O)c3ccccc3)n2n1	x	x	n	n	x	x
Cc1cc(C)cc(NC(=O)CSc2nnc(Cc3cccn3C)n2-c2ccc(F)cc2)c1	n	n	n	n	n	n
CCOc1cc2c3c(c1)C(C)=CC(C)(C)N3C(=O)C2=O	u	u	21µM	u	u	4.6µM
O=C(N[C@H]1C/C=C\C[C@@H](CC(=O)N(CCO)Cc2ccccc2)C(=O)NC[C@H](c2ccccc2)OC1=O)OCC1c2ccccc2-c2ccccc21	n	6.5µM	u	n	u	23µM
COc1ccccc1C(=O)NCC(=O)OCC(=O)Nc1cccc(S(=O)(=O)N(C)C)c1	n	n	n	n	n	n
O=C(N/N=C\c1ccc(-c2cccc(Cl)c2)o1)C(=O)NC1CCCC1	n	u	n	n	n	u
COc1ccc(-c2nc3ccc(NC(C)=O)cc3c(=O)n2Cc2cccc(Cl)c2)cc1COc1ccc(NC(C)=O)cc1	x	x	x	x	n	n
Cn1c(SCc2nc3ccccc3[nH]2)nnc1-c1cccs1	n	n	n	21µM	n	n
CCOC(=O)C1CCCN(C(=O)c2cccc(S(=O)(=O)N(C)c3ccc(OC)cc3)c2)C1 (stereo not given)	n	n	n	u	n	n
O=C(COC(=O)c1cc(-c2ccccc2)nc2ccccc12)c1ccc(Br)cc1	x	x	n	n	x	x
COC(=O)c1ccc(C(=O)NC2CCCc3c2cnn3-c2ccc(C)c(C)c2)cc1 (stereo not given)	6.5µM	2.3µM	1.6µM	5.2µM	23µM	15µM
CO/N=C/c1ccc(Oc2ccc([N+](=O)[O-])cc2[N+](=O)[O-])c(OC)c1	u	u	n	u	u	u
CCC(=O)NCCCNc1nc2c(C)cccc2cc1C#N	u	n	n	u	n	n
CC(C)Oc1ccc(Cl)cc1Nc1nc(NCCO)nc(N2CCCC2)n1	u	23µM	n	u	x	x
CC(C)(C)OC(=O)N[C@@H](Cc1ccccc1)c1nnc(SCC(=O)O)o1	n	n	n	n	n	n
CN1CCCN(c2ncnc3scc(-c4ccc(F)cc4)c23)CC1	n	n	n	n	n	n
CCCOc1ccc(C2=NNC(=O)CC2)cc1	n	n	n	0.21µM	n	n
CCn1c(O)c(N=NC(=O)c2cccs2)c2ccccc21	n	n	u	9.2µM	n	n
COc1ccc(NC(=O)CS(=O)CC(=O)Nc2cc(Cl)ccc2OC)cc1 (stereo not given)	n	n	n	21µM	n	n
COc1ccc(-c2csc(C(O)(c3ccccc3)C(F)(F)F)n2)cn1 (stereo not given)	x	x	n	n	n	23.1µM
COc1cccc(NC(=O)c2sc3nc(N4CCOCC4)c4c(c3c2N)CC(C)(C)OC4)c1	x	x	n	n	x	x
O=C(NC(c1ccc(F)cc1)c1ccc2ccccc2n1)C1CCN(CCOc2ccc(Cl)cc2)CC1 (stereo not given)	x	x	u	u	21µM	u
Cc1ccc(-c2nc(S(=O)(=O)c3ccc(C)cc3)c(SCC(=O)NC3CCCCC3)o2)cc1	x	x	n	u	x	x
O=C(COC(=O)CNC(=O)c1ccccc1Cl)Nc1cc(C(F)(F)F)ccc1Cl	n	14.6µM	n	n	x	x
O=C(/C=C/c1ccc(Cl)c([N+](=O)[O-])c1)Nc1cccc(NC(=O)c2ccco2)c1	u	u	n	n	u	u
SMILES	SW480 rerep	MCF10A rereplic	KB-3-1 tox	KB-V1 cytotox	HT1080 IDH1KD tx	HT1080NT lethal
COc1ccc(-n2nc([N+](=O)[O-])c(=NCCc3ccc(C)cc3)n2O)cc1	n	n	n	n	n	n
O=C(Cc1ccc(F)cc1)N/N=C/c1ccc(-c2ccc(Cl)c(C(=O)O)c2)o1	n	u	n	n	n	n
O=C(N[C@@H]1C/C=C\C[C@H](CC(=O)N(CCO)Cc2ccccc2)C(=O)N[C@@H](Cc2ccccc2)COC1=O)OCC1c2ccccc2-c2ccccc21	u	13µM	u	n	n	n
O=C(NC(=S)Nc1ccc(NC(=O)c2cccs2)cc1)c1ccco1	n	n	n	n	n	n
CC(NC(=O)c1ccc(CS(=O)(=O)c2ccc(Cl)cc2)o1)c1ccc2c(c1)OCCO2 (stereo not given)	n	u	n	10.3µM	n	n
CC(=O)c1cccc(Nc2ncnc3c2cnn3-c2cccc(Cl)c2)c1	x	x	n	u	x	x
Cc1cnc2ccc3ccccc3c2c1C	x	x	5.2µM	n	x	x
Cc1ccc2nc(NCCNC(=O)c3ccccc3)c(C#N)cc2c1	u	u	n	n	n	n
O=C(Cc1ccccc1)NCC(=O)OCC(=O)c1cccc2ccccc12	x	x	n	n	x	x
COc1ccc(CC(=O)N2CCC(CCC(=O)Nc3ccccc3)CC2)cc1	n	23µM	x	x	n	n
NS(=O)(=O)c1ccc(-c2ccc(/C=N/Nc3ccc(C(=O)O)cc3)o2)cc1	u	n	n	n	n	n
COc1cccc(CN(C)CC(=O)Nc2cccc(S(=O)(=O)N(C)c3ccccc3)c2)c1OC	n	u	u	2.59µM	n	n
O=C(CCC1N=C2c3ccccc3N=C(SCc3ccc(Cl)cc3)N2C1=O)NCc1ccco1 (stereo not given)	u	u	u	6.5µM	n	n
Cc1ccc(CNC(=O)C2CCCN(c3nc4c(C)cc(C)cc4s3)C2)cc1 (stereo not given)	x	x	n	n	x	x
CC(=O)NC/C(C)=N\Nc1ccc([N+](=O)[O-])cc1	n	n	u	n	3.7µM	4.6µM
CCCc1cc(C(=O)N(C)CC(=O)Nc2ccc(OCC)c(OCC)c2)sc1C	n	0.461µM	u	u	n	n
COc1cc(NC(=O)c2cc(-c3cccs3)on2)cc(OC)c1OC	u	u	u	6.5µM	n	n
CCOC(=O)c1sc2nc(-c3ccco3)c3c(c2c1N)CC(C)(C)OC3	n	23µM	n	12µM	n	n
C=CCn1c(O)c(N=NC(=S)Nc2cccc(OC)c2)c2ccccc21	n	n	2.3µM	u	n	n
O=C(c1ccco1)N(CC1CCCO1)c1nc(-c2ccccc2)cs1 (stereo not given)	n	u	u	23µM	u	u
O=C(Nc1c(Cl)cc([N+](=O)[O-])cc1Cl)c1cc(Cl)ccc1O	x	x	0.731µM	u	x	x
COc1cccc(CNC(=O)c2ccc3c(c2)N(C)C(=O)C2CCCCN32)c1 (stereo not given)	x	x	n	n	x	x
Cc1ccc(-c2noc(-c3ccc(N4CCCCC4C)c([N+](=O)[O-])c3)n2)cc1 (stereo not given)	x	x	n	n	x	x
O=C(CN1C(=O)c2cccnc2Sc2ccccc21)Nc1cc(F)ccc1F	x	x	n	n	x	x
COc1cc(OC)c(NC(=O)CCc2nc(C3=CCN(Cc4cccc(Cl)c4)CC3)no2)cc1Cl	x	x	n	n	x	x
CCOC(=O)C1C(=O)OC(C)(C)C1C(C)C(=O)c1ccc(C)cc1 (stereo not given)	n	n	n	14.6µM	n	n

Screening data: PubChem BioAssay, National Center for Advancing Translational Sciences (NCATS)
